# About 8,600 (12%) of roughly 69,000 compounds showed an effect of 50% or more. The sample as a whole holds a higher share of strong results than the screen did.
# System: Plasmodium berghei
# Test: Screen against P. berghei liver stage (PbLuc), transformed with Luciferase, at 10uM
# Assay type: functional, HepG2
# Conditions: tested at 10 uM
row,SMILES,INHIBITION [%]
1,CCN(CC)CC(=O)N1CCCCC1c1nc(C)cs1 (stereo unspecified),-67.3
2,O=C1COC2(CCN(CC3CC3)CC2)CN1c1ccccc1,36.8
3,CC(=O)c1cc(C(=O)N2CCN(C)Cc3ccccc32)n(C)c1,-94.3
4,CN1[C@H](CN2CCCC2)C[C@@H]2CN(C(=O)c3cccn3C)CC[C@@H]21,14.1
5,Cc1cc(C(=O)N2CCCC(c3cc(C(F)(F)F)[nH]n3)C2)[nH]n1 (stereo unspecified),29.7
6,CSCC(=O)N1CCN(CC(O)C(C)(C)C)CC1 (stereo unspecified),60.9
7,CC(C)Oc1ccc(C(=O)N2CC[C@H](O)[C@@H](n3ccnc3)CC2)cc1,26.3
8,COCCn1ccc(=O)c(OCC(=O)Nc2ccc(OC)cc2)c1C,-35.1
9,CC(C)c1n[nH]c(C(=O)Nc2cc[nH]n2)c1Br,55.9
10,COc1cc(Oc2cnc3ccccc3n2)ccc1CN1CCCC1,84.9
11,O=C(Cn1nnn(-c2cccs2)c1=O)NCC1CCOC1 (stereo unspecified),13.7
12,c1ncn(CC2CCCN2Cc2csc(C3CCCCC3)n2)n1 (stereo unspecified),23.5
13,Cc1nnc(NC(=O)CN2CCc3nn(C(C)C)c(=O)cc3C2)s1,-18
14,CN(Cc1ccco1)C[C@H]1OC[C@@H]2CN(c3ncc(F)cn3)CC[C@@H]21,58.3
15,CN1CCN(C(=O)Cc2ccc(F)cc2)Cc2cccnc21,-69.9
16,Cc1cc(C)c2c(NC(C)c3nncn3C3CCCC3)ncnc2n1 (stereo unspecified),35.1
17,CNc1cnc(CC2COCCN(CCOc3ccccc3)C2)cn1 (stereo unspecified),39.7
18,CC(C)(C)n1ncc2c(=O)n(CC(=O)NCc3ccccc3)cnc21,84.3
19,N#Cc1csc(CNCCOc2ncccc2Cl)c1,-23.2
20,CCN(C(=O)CCn1cccn1)C1CC1,36.2
21,Cc1c[nH]nc1C1CCCCN1C(=O)CC1(O)CCCCC1 (stereo unspecified),24.8
22,CN1CC(Oc2ccc(Cl)cc2)=NC(SCC(=O)c2ccccc2)=N1,12.9

row,SMILES,INHIBITION [%]
1,Cc1cc(NC(=O)NCC(C(C)C)N2CCOCC2)n(C)n1 (stereo unspecified),28.8
2,Cn1cc(N2C[C@@H]3CN(S(=O)(=O)C4CC4)C[C@@H]3C2=O)cn1,9.79
3,CNc1nc(C(=O)N2CCn3nc(C(=O)OC)cc3C2)cs1,9.16
4,Cc1nc2ccccn2c1CC(=O)N[C@@H]1CCC[C@@H](N2CCCC2)[C@@H]1O,-29.8
5,OC(COc1ccc(F)cc1)CN1CCC(c2ccn[nH]2)CC1 (stereo unspecified),37.9
6,CN(C)c1ccc(CC2CCN(c3cnccn3)CC2)nn1,-18.8
7,CN1CC2(CCN(C(=O)c3ccc(-n4cnnc4)cc3Cl)CC2)OC1=O,-6.01
8,Cc1nc(C2CCCN2Cc2nccn2CC(F)(F)F)no1 (stereo unspecified),21.6
9,O=S(=O)(NCC(O)c1ccoc1)c1ccc(Cl)s1 (stereo unspecified),46.1
10,CCS(=O)(=O)N1CCCC2(COCCN(c3nnc(C)o3)C2)C1 (stereo unspecified),29.8
11,Cn1cc(NC(=O)CNC(=O)N2CCN(c3ccc(F)cc3)CC2)cn1,9.55
12,CC(=O)N1CCCN(C(=O)NC(C)Cn2cccn2)CC1 (stereo unspecified),21.6
13,COCCN1CCN(C(C(=O)O)c2ccc(SC)cc2)CC1 (stereo unspecified),49.4
14,O=C1CCCN1C1CCCN(CCOc2ccc(F)cc2)C1 (stereo unspecified),31.2
15,CCN1C(=O)CCC12CCCN(Cc1nccs1)CC2 (stereo unspecified),59.7
16,N#CCCN(CC1CCCO1)C(=O)c1ccsc1 (stereo unspecified),57.9
17,Cc1ccc(C(=O)NCCN2CCOCC2)cc1N(C)S(C)(=O)=O,55.5
18,COc1cc(C(C)NCc2cscn2)ccc1SC(F)F (stereo unspecified),27
19,CCN1C(=O)CCC12CCN(C(=O)c1ccco1)CC2,27.2
20,CCCNC(c1cccnc1)c1ccc(F)c(C)c1 (stereo unspecified),-24.7
21,CN(C)C(=O)CO[C@H]1CN(Cc2ccsc2)[C@@H]2COC[C@H]12,-0.284
22,CCC1=NC(SCC(=O)c2ccc(C)cc2)c2cc(CC)sc2N1 (stereo unspecified),39.1

row,SMILES,INHIBITION [%]
1,Cc1nnc(SCC(=O)N2C[C@@H]3CC[C@H]2CN(c2ncccn2)C3)[nH]1,19.4
2,CCN(CC)S(=O)(=O)c1ccc(CNC(=O)N2CCCCCC2)cc1,54.3
3,CCOC(=O)Cc1csc(NC(=O)c2cc3n(n2)CCCO3)n1,-42.6
4,Cc1cc(C(=O)NCC(c2ccccc2Cl)N2CCOCC2)on1 (stereo unspecified),1.7
5,Fc1ccc(C2CCCCN2Cc2cc(-c3ccccn3)no2)cc1 (stereo unspecified),51.8
6,CCc1ccc(CN(CCCn2ccnc2)Cc2ccc(C)s2)o1,52.3
7,CN1C[C@@H](C(=O)N(C)C)[C@@]2(CCc3ccccc3C(=O)N2)C1,4.41
8,c1cc(CNCc2cccc3c2OCCCO3)cc(Cn2cncn2)c1,53.1
9,CC(=O)N1CCc2c(nc(N(C)C)nc2NCCc2cccs2)C1,63.8
10,CC(SCc1ccc(Br)c2cccnc12)C(N)=O (stereo unspecified),21.1
11,CC(Cn1ccnc1)NC(=O)C1(c2cccc(Cl)c2)CC1 (stereo unspecified),19.4
12,COc1ccccc1Cc1cc(O)nc(NC(C)CN(C)C)n1 (stereo unspecified),9.63
13,CCn1ncc2c1CN(CCc1cccc(Cl)c1)CC2COC (stereo unspecified),59.3
14,Cc1ccc(C(=O)N2CC[C@@H]3[C@H]2CCC(=O)N3CCN(C)C)cn1,79.2
15,Cc1noc(C)c1CN(C)C(=O)CCn1c(=O)n(C)c2ccccc21,-6.61
16,COc1ccc(OC)c(C(O)CNC(=O)Nc2cccnc2OC)c1 (stereo unspecified),17.4
17,CCNc1ncc(C(=O)NCc2csc(C)n2)cn1,35.4
18,CCc1nc(C)c(C(=O)NCCNc2ncccn2)s1,29.1
19,CCc1csc(C2CCCN(C(=O)c3ccnc(N(C)C)c3)C2)n1 (stereo unspecified),27.6
20,Cc1nc(COC[C@@]23CCC[C@@H]2CN(Cc2nccs2)C3)cs1,42.6
21,Cc1cnn(CCNCC(O)c2cccc(Br)c2)c1 (stereo unspecified),16.8
22,Cc1ccc(CC(=O)N2CCCC(c3nccs3)C2)cn1 (stereo unspecified),3.4

row,SMILES,INHIBITION [%]
1,COCCCNC(=O)c1cc(C(C)C)nc(N2CCCCCC2)n1,37.5
2,O=c1c(S(=O)(=O)N2CCCC2)cccn1Cc1c(F)cccc1Cl,7.92
3,Cc1nc(C)n(CC2CCCN(CC(=O)Nc3cc(C)on3)C2)n1 (stereo unspecified),-18.945
4,COc1ccccc1N1CCCC(NC(=O)Nc2cccnc2)C1 (stereo unspecified),10.7
5,c1ccc(-c2noc(CCCN3CCCC3Cn3cccn3)n2)cc1 (stereo unspecified),45.7
6,O=C(CC(F)(F)F)N1C[C@H]2CC[C@@H](C1)N(Cc1ccccc1)C2=O,26.9
7,CC(NC(=O)NCCNc1cnccn1)c1cccs1 (stereo unspecified),-0.847
8,O=C(COC[C@@]12CCC[C@@H]1CN(C1CCC1)C2)N1CCCC1,27.6
9,CCCn1nnnc1CN(CC)CC1COc2ccccc2O1 (stereo unspecified),45.9
10,Cn1cc(C(=O)N2C[C@H]3CC(Oc4ccccc4)C[C@H]3C2)cn1 (stereo partly specified),3.92
11,CCN(C)CC1CCN(C(=O)Nc2ccc(C)cc2)C1 (stereo unspecified),-45.4
12,Cc1nc2ccccc2nc1CN1CCn2nc(CCC(=O)O)cc2C1,36
13,Cc1cc(SC(C)(C)C)ccc1NCC(=O)NC(N)=O,32
14,OCCn1nccc1C1CCN(Cc2nc(C3CC3)no2)CC1,33.7
15,Cc1nccc([C@@H]2C[C@@H]3CCN(Cc4c(C)noc4C)C[C@H]3O2)n1,67.2
16,COc1ccccc1OCCNCc1c(C(C)C)nn(C)c1N(C)C,31.3
17,N#Cc1cccc(CN2CC[C@@H]3[C@@H]2CC(=O)N3CCN2CCCC2)c1,21.8
18,O=C1NCCN(C(=O)c2cn3ccsc3n2)C1c1cccc(F)c1 (stereo unspecified),43.6
19,Cc1ncc(-c2ccnc(N[C@@H](C)CO)n2)c(C2CCCCC2)n1,47.1
20,CC(CCN(C)C)NC(=O)c1cccc(C(F)(F)F)c1F (stereo unspecified),66.5
21,COc1ccc(OC)c2c(C)cc(N(CCO)CCO)nc12,1.79
22,Cn1cc(CN2CCCC23CCN(Cc2nccn2C)CC3)cn1,8.67

row,SMILES,INHIBITION [%]
1,CN(Cc1ccc2c(c1)OCO2)Cc1nc(-c2ccco2)no1,15
2,CN(CC(=O)N1CCCC1c1cnn(C)c1)Cc1ccccc1 (stereo unspecified),-25.8
3,CN1CCN(C(=O)N2CCC3(CCCN(C4CCOCC4)C3=O)C2)CC1 (stereo unspecified),-1.15
4,O=C(NCC(O)COc1ccccc1)Nc1nncs1 (stereo unspecified),53.1
5,COCCc1noc(CN2C(=O)OC[C@@H]2C(C)C)n1,55.9
6,O=C(NC1CC1)[C@@H]1C[C@@H]2CCN(Cc3ccccc3)C[C@@H]2O1,47.4
7,COCc1cccc(CNC(=O)CNc2ccccc2C(C)=O)c1,11.4
8,CN(C)CCN(C)C(=O)Cn1cccc2cc(-c3ccc(F)cc3)nc1-2,26.7
9,CCC(C)(C)n1nnnc1C(c1cccs1)N1CCc2ccccc21 (stereo unspecified),42.6
10,Cc1ccc(N2C[C@H]3OCC[C@H]3[C@H](C(=O)NCC3CC3)C2)nn1,49.7
11,O=C(CCn1cncn1)NC1CCc2nccn2C1 (stereo unspecified),-3.7
12,N#Cc1ccc(OC2CCN(C(=O)c3ccccc3Cl)CC2)nc1,7.44
13,Cc1nc2c(Nc3cccc(C#N)c3)nc(N)nc2n1C,-42.8
14,CCCc1nc2c(c(C)c(C)n2Cc2cccnc2)c(N)c1CC,75.2
15,CC(C)COC(=O)N1CCCN(C(=O)c2ccnc(N(C)C)c2)CC1,33.4
16,Cc1cccc(C(=O)N2CC[C@H]3C[C@@H](C)O[C@@H]3C2)n1,7.31
17,COc1ccc(C(=O)N2CCCC(n3nc(C)nc3C)C2)c(OC)c1 (stereo unspecified),52.3
18,CCSCc1ccc(C(=O)N2CCCN(CC)CC2)cc1,47
